Laboratory results reported in PubChem BioAssay AID2551 (National Center for Advancing Translational Sciences (NCATS), 2010).
The whole screen tested about 310,000 compounds, of which about 17,000 (5.5%) were called active. About 11% were inconclusive and are not listed. This is one part of a sample in which actives are shown more often than they occur. A number with no mark means an inactive call. The call rests on the fitted dose curve; in most records, active means well fitted inhibition curve with a large enough effect; inconclusive means small, poorly fitted or top-dose-only effect, or effect the other way; inactive means no such curve, though single readings can be large or run the other way.

biological target: Nuclear receptor ROR-gamma (Mus musculus) (UniProt P51450); assay: qHTS for inhibitors of ROR gamma transcriptional activity; details: Drosophila S2 Gal4-RORgamma UAS-luciferase reporter, 20 h; series mostly up to 53.6 µM; activity change, negative = inhibition: at the top concentration; further: nearly all actives have a fitted effect of over 60% in size
How it was run: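 Read-out: Photinus luciferase luminescence; inhibitors lower reporter signal. Insect Schneider cells with Gal4-ROR gamma fusion under metallothionein promoter, UAS reporter; 700 uM final copper sulfate induction, 20 hr, ambient temperature.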
On the % scale 0 is the no-effect control and ±100 the full control effect; potency means the concentration at half of the fitted maximal effect.

Chain of Nuclear receptor ROR-gamma (Mus musculus) (P51450 whole entry, looked up, the tested form may be a part): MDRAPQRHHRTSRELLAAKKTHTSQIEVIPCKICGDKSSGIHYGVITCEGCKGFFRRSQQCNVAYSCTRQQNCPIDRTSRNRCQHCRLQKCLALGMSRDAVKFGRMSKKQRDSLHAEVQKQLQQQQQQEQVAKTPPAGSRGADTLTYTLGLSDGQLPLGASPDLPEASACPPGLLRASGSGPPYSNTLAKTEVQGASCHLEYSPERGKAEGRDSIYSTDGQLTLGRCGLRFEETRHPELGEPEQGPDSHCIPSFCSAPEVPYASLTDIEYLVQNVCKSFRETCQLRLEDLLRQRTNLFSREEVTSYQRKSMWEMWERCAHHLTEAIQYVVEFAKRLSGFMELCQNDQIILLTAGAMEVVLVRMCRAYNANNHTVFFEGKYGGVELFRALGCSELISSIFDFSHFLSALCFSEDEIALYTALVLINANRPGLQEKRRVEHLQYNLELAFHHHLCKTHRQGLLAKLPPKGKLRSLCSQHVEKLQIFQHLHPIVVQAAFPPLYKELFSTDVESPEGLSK

Row | SMILES | activity change, negative = inhibition | Potency
1 | S=c1[nH]nc(/C=C/c2ccccc2)o1 |  | 12.6 µM (active)
2 | CC1CN(C(=O)CCC(=O)NC2CCN(Cc3ccccc3)CC2)c2ccccc2O1 (stereo unspecified) | -2.46% | 
3 | COc1ccc(-c2nn(-c3ccccc3)cc2/C=C\C(=O)N2CCOCC2)cc1[N+](=O)[O-] | -3.63% | 
4 | COc1cccc(NC(=O)N2CCCC2C(=O)NC2CCCCC2)c1 (stereo unspecified) | -5.05% | 
5 | CCn1c(SCC(=O)Nc2ccc(C)cc2)nc2nc3c(cc2c1=O)CCCC3 |  | 10 µM (active)
6 | O=C(CCNc1n[nH]c(=O)[nH]c1=O)N/N=C\c1ccc(Br)cc1 | 5.32% | 
7 | C/C(=N\Nc1nc(Nc2ccccc2)nc(N2CCOCC2)n1)c1cccs1 |  | 14.1 µM (active)
8 | COC(=O)c1cccc(C(=O)N2CCC(CCC(=O)NCc3ccc(F)cc3)CC2)c1 | 7.81% | 
9 | CC(C)(C)Nc1c(-c2cccs2)nc2ccccn12 |  | 6.31 µM (active)
10 | CCc1ccccc1NC(=O)NCCN1CCCCC1 | 8.95% | 
11 | CN1C(=O)c2ccc(C(=O)Nc3ccc(Br)cn3)cc2C1=O | 10.1% | 
12 | CCOc1cc(/C=C2\C(=N)N3N=C(C)SC3=NC2=O)ccc1OCCOc1ccccc1 | 26.8% [at 1.91 µM] | 
13 | CC(=O)N1N=C(c2ccncc2)OC1(Cc1ccccc1)Cc1ccccc1 | -14.5% | 
14 | C=CCNC(=S)NNc1ncnc2sc3c(c12)CC(C)(C)OC3 |  | 1.26 µM (active)
15 | O=c1c2ccccc2ncn1/N=C/c1ccccc1 |  | 10 µM (active)
16 | Cc1ccc(C)c(NC(=O)c2cc(-c3cc(C)cc(C)c3O)n[nH]2)c1 | 9.87% | 
17 | Cc1ccc(Cn2c(C)c3cnn(CC(=O)NCc4ccccn4)c(=O)c3c2C)cc1 | -19.1% | 
18 | COc1ccc(N(CC(=O)N2CCOCC2)S(=O)(=O)c2ccccc2)cc1Cl | -7.47% | 
19 | CCn1cc(CCC(=O)NCc2ccc(F)cc2)c2ccccc21 | -1.55% | 
20 | Cc1ccc(C)c(NC(=O)c2ccc3nccnc3c2)c1 | 15% | 
21 | CC1CCCC(C)N1C(=O)CSc1nnnn1C1CCCC1 (stereo unspecified) | 5% | 
22 | CCc1nnc(NS(=O)(=O)c2ccc(NC(=S)NC(=O)/C=C/c3cccs3)cc2)s1 | 15.5% | 
23 | COc1cc(OC)cc(-c2nc(=S)n3ccsc3n2)c1 | -4.05% | 

Row | SMILES | activity change, negative = inhibition | Potency
24 | O=C1C2CCCN2C(=O)N1CCCCN1CCN(c2cccc(C(F)(F)F)c2)CC1 (stereo unspecified) | -13.4% | 
25 | Cc1ccc(/C([O-])=C(/C(=S)NCc2ccco2)[n+]2ccccc2)cc1[N+](=O)[O-] | -3.72% | 
26 | CC(C)CNC(=S)NC(=O)c1ccc(Cl)cc1 |  | 3.98 µM (active)
27 | CCOC(=O)CNC(=O)CSc1nnc(-c2cccc(OC)c2)n1CC | -4.98% | 
28 | O=C(CNC(=O)c1ccc(Br)o1)NCC1CCCO1 (stereo unspecified) | -16% | 
29 | CC(C)[C@H](NC(=O)N1CCn2c1nc1ccccc12)C(=O)NCCc1ccccc1 | 36.9% | 
30 | CCC(C)N(C)C1CCN(C(=S)Nc2ccc(OC)cc2)CC1 (stereo unspecified) | -3.42% | 
31 | COc1cc(Br)c(-c2sc(Nc3ccccc3)n[n+]2-c2ccccc2)cc1OC |  | 11.2 µM (active)
32 | CCOC(=O)N1CCN(Cc2nc(Cc3cccc(C(F)(F)F)c3)no2)CC1 | 28.2% | 
33 | O=S(=O)(Cc1cc(Cl)nc(-c2cccnc2)n1)c1ccccc1 | 23.2% | 
34 | COc1ccccc1NC(=S)N1CCN(C(c2ccccc2)c2ccccc2)CC1 |  | 3.55 µM (active)
35 | C#CCOc1ccccc1/C=C1/C(=O)ON=C1C | 4.49% | 
36 | O=C(Nc1ccc(CN2CCOCC2)cc1)c1cc(Cl)ccc1Cl | 11.1% | 
37 | Cc1cc(NS(=O)(=O)c2ccc(NC(=O)c3cccnc3)cc2)nc(C)n1 | -34% | 
38 | Cc1ccc(/C=N/NC(=O)Cn2ccc(C(F)(F)F)n2)o1 | 0.733% | 
39 | CN(c1ccccc1)S(=O)(=O)c1ccc(C(=O)NCCc2ccccc2)cc1 | 27.7% | 
40 | C=CCOc1c(CNn2cn[nH]c2=S)cccc1OC |  | 11.2 µM (active)
41 | O=S1(=O)CCOC[C@H](CC2CCCCC2)N1Cc1ccc(F)cc1 | -20.9% | 
42 | CC(=O)c1ccc2c(c1)OCCOCCOc1ccc(C(C)=O)cc1OCCOCCO2 | 25% | 
43 | Cn1c(SCC(=O)N2CCCC2)nnc1-c1ccc2c(c1)OCO2 | 3.23% | 
44 | Cc1cc(Nc2ccc(Cl)cc2)nc(N2CCOCC2)n1 | 8.8% | 
45 | CC1=NN(C(=O)CCc2ccccc2O)C(O)(C(F)(F)F)C1 (stereo unspecified) |  | 8.91 µM (active)
46 | CCOC(=O)c1ccc(NC(=O)c2ccc(NC(=O)C3CCCO3)cc2)cc1 (stereo unspecified) | -2.12% | 

Row | SMILES | activity change, negative = inhibition | Potency
47 | CC1C(=O)C(C)C(c2ccc(O)cc2)NC1c1ccc(O)cc1 (stereo unspecified) | 8.68% | 
48 | NS(=O)(=O)c1ccccc1NC(=O)c1c(O)c2ccccc2[nH]c1=O | -12% | 
49 | CCn1c(/C=C/c2ccc([N+](=O)[O-])o2)nc2ccccc2c1=O |  | 7.94 µM (active)
50 | CC(=O)N(CCCN(C)C)c1nc2ccc(C)cc2s1 | 1.73% | 
51 | CCOc1ccccc1NC(=O)C12CC3CC(C1)CC(c1ccc(C)cc1)(C3)C2 | 8.47% | 
52 | O=C(CN1CCN(Cc2ccccc2)CC1)Nc1ccc(F)c(F)c1 | -18.2% | 
53 | CCOc1ccc(-n2c(SCC(N)=O)nnc2-c2ccco2)cc1 | 29.1% | 
54 | O=C(N/N=C/c1c[nH]c2ccccc12)c1cc2ccccc2o1 | -36.8% | 
55 | C/C(=N\Nc1nncc2ccccc12)c1ccc(Cl)c([N+](=O)[O-])c1 | -15.3% | 
56 | S=C(NCc1ccc(Cl)cc1)NC1CCCCC1 |  | 3.55 µM (active)
57 | O=C(/C=C/c1ccco1)NC(=S)Nc1ccccc1Br |  | 11.2 µM (active)
58 | Cc1ccc(-c2cc(C(F)(F)F)n3ncc(C(=O)N4CCCCC4c4cccnc4)c3n2)cc1 (stereo unspecified) | 12% | 
59 | COc1ccc(NS(=O)(=O)c2cc(C(=O)Nc3ccccc3C(=O)O)ccc2C)cc1 | 25.4% | 
60 | COc1ccc(CCNC(=O)CCc2cn(C)c3ccccc23)c(OC)c1 | -12.4% | 
61 | COc1cc2ccccc2cc1C(=O)N(CCN(C)C)c1nc2c(F)cccc2s1 | -22.6% | 
62 | CCc1nnc(NC(=O)CCC(=O)N2CCN(c3cc(C)ccc3C)CC2)s1 | 0% | 
63 | OCCNc1nc2ccccc2[nH]1 | -8.36% | 
64 | Cc1ccc(C(=O)NC2CCN(C(=O)Nc3ccccc3Cl)CC2)cc1 | -3.35% | 
65 | COc1ccc(/C=C(/NC(=O)c2ccccc2)C(=O)Nc2cccc(C(=O)O)c2)cc1 | -28.5% | 
66 | Cc1cc(C)cc(OCC(=O)NC(C)c2ccccc2)c1 (stereo unspecified) | 24.4% | 
67 | COc1ccc(CCNS(=O)(=O)c2ccc(F)cc2)cc1OC | 18.7% | 
68 | COc1ccc2[nH]c(=S)cc(C)c2c1 |  | 7.08 µM (active)
69 | Clc1ccccc1-c1cc(NCCN2CCOCC2)ncn1 | -6.31% | 

Row | SMILES | activity change, negative = inhibition | Potency
70 | O=C(Cc1ccc(Br)cc1)NCCN1CCOCC1 |  | inactive
71 | COc1ccc(CNC(=O)COc2cccnc2[N+](=O)[O-])cc1 |  | inactive
72 | c1ccc(-c2cc(-c3ccccc3)[nH]n2)cc1 | 14.3% | 
73 | O=C(NCCc1ccccc1)c1ccc2c(c1)N(Cc1ccccc1)CCS2 | 29.8% | 
74 | COc1ccccc1CNS(=O)(=O)c1c(C)[nH]c(C)c1C(=O)N1CCCCC1 | -9.37% | 
75 | O=C(CCCCCn1c(=S)[nH]c2ccsc2c1=O)NC1CCCCC1 |  | 11.2 µM (active)
76 | NS(=O)(=O)c1ccc(NC(=S)N2CCCC2)cc1 | -8.65% | 
77 | Cc1c(Br)c([N+](=O)[O-])nn1C(C)C(=O)Nc1nccs1 (stereo unspecified) |  | 20 µM (active)
78 | O=C(O)c1ccc(/C=N/NC(=O)c2ccc(Br)cc2)cc1 | -14.5% | 
79 | CCCc1cc(-c2n[nH]c(=S)n2CC)c2ccccc2n1 |  | 11.2 µM (active)
80 | CCNC(=S)N(CCc1c(C)[nH]c2ccc(C)cc12)Cc1ccco1 |  | 11.2 µM (active)
81 | CC(C)CCn1c(=O)c2c(nc3n2CCCN3Cc2ccccc2)n(C)c1=O | 39.1% | 
82 | Cc1ccnc(NC(=O)c2ccco2)n1 | 16.6% | 
83 | CC(Sc1nncn1C)C(=O)Nc1cc(C(F)(F)F)ccc1N1CCOCC1 (stereo unspecified) | 11.5% | 
84 | O=S(=O)(c1ccc(Br)cc1)N1CCC(c2nc3ccccc3[nH]2)CC1 | 39.6% | 
85 | COc1cc(/C=C/CO)cc(OC)c1O[C@@H]1O[C@H](CO)[C@@H](O)[C@H](O)[C@H]1O | -1.73% | 
86 | CC(=O)Oc1ccc(N(C(C)=O)S(=O)(=O)c2ccc3ccccc3c2)cc1Br | 40.7% | 
87 | COCCn1c(C)cc(C(=O)CSc2ncnc3sc4c(c23)CCC4)c1C | 2.15% | 
88 | COc1ccc(S(=O)(=O)NNC(=O)Nc2ccc(C)cc2)c(OC)c1 | -9.69% | 
89 | Cc1cc(C)c2nc(N3CCC(C(=O)NCCN4CCOCC4)CC3)sc2c1 | 7.01% | 
90 | COc1ccc(CCNC(=S)NC(=O)/C=C/c2ccc(C)cc2)cc1OC |  | 3.16 µM (active)
91 | Cn1c(=O)oc2cc(S(=O)(=O)NCCC(=O)NCc3ccccc3Cl)ccc21 | 25.2% | 
92 | CC(C)(C)NC(=O)C(c1ccc(Cl)cc1)N(CCO)C(=O)c1snc(C(N)=O)c1N (stereo unspecified) | -12.6% | 

Row | SMILES | activity change, negative = inhibition | Potency
93 | COc1cc(C(=O)OC2CCOC2=O)c([N+](=O)[O-])cc1OC (stereo unspecified) | -3.43% | 
94 | COc1cc(C2C(C(=O)c3ccco3)=C(O)C(=O)N2c2cc(C)on2)ccc1OCc1ccccc1 (stereo unspecified) | 2.05% | 
95 | CN(C(=O)c1ccno1)c1nnc(-c2cccnc2)s1 | 7.53% | 
96 | O=C(Nc1nn(Cc2ccccc2F)cc1Br)c1cccs1 | 40.4% | 
97 | CCSCc1nc(N)nc(NCCc2ccccc2)n1 | -4.9% | 
98 | CC1(C)C(c2cccs2)=[N+]([O-])C2(CCCCC2=O)N1O (stereo unspecified) | -25.3% | 
99 | COc1ccccc1Cn1c(CO)nc2ccccc21 | -33.8% | 
100 | COc1ccc(C2/C(=C(/O)c3ccccc3)C(=O)C(=O)N2C)c(OC)c1 (stereo unspecified) | -11.9% | 
101 | Cc1ccc(/C=N\n2c(-c3ccccc3)n[nH]c2=S)s1 |  | 3.98 µM (active)
102 | CCC(C)c1ccc(NC(=S)NCc2ccccn2)cc1 (stereo unspecified) |  | 2.51 µM (active)
103 | CCOC(=O)N1CC=C2C(C#N)=C(N)C(C#N)(C#N)[C@H](c3cccs3)[C@H]2C1 | -18.5% | 
104 | CCN(CCn1cccn1)Cc1cn[nH]c1-c1ccc(OC)cc1F | 1.4% | 
105 | Oc1ccc2ccccc2c1C=Nc1ccccc1 | -30.3% | 
106 | COc1cccc2cc(C(=O)NCc3ccc(C)cc3)c(=N)oc12 | -13.8% | 
107 | COc1cc(/C=N/NC(=O)c2cc(C)n(-c3ccc(F)cc3)c2C)cc(OC)c1O | -15.3% | 
108 | COC(=O)C1CCCCN1C(=O)c1ccc(OC2CCN(C(C)=O)CC2)c(OC)c1 (stereo unspecified) | 0% | 
109 | COc1ccc(C(=O)/C=C/Nc2ccccn2)cc1 |  | 3.55 µM (active)
110 | O=C(N/N=C/c1cccc(OC(=O)c2ccc([N+](=O)[O-])cc2)c1)c1cccnc1 | -6.76% | 
111 | Cc1ccc(C(=O)NC23CC4CC(CC(C4)C2)C3)c(Cl)c1 | 29.1% | 
